# The list is not random: actives were taken first. Their share in the collection is about 5.1%.
# NR3A LBD binder = modulators (binders) of human NR3A ligand-binding domain. hit rate 2.5% among 340,000. NR3A LBD differential scanning fluorimetry, Tm shift; 0% = protein alone, 100% = glycine-bound protein. AID 1259313. Tm shift relative to glycine control, % at 25 µM;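 active = melting temperature shift of at least 10% of the positive control shift, at one fixed dose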
# CRFBP-R2 block = CRF-BP/CRF-R2 complex antagonism; HEK293 CRF-R2/CRF-BP, CRF-induced calcium fluorescence; inhibition, % at 11.8 µM; hit rate 0.59% among 350,000; AID 588475;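 active = inhibition of the ligand-induced calcium signal above about 50% at the single tested concentration, limit read from the data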
# TMEM16A act = activators or potentiators of mouse TMEM16A chloride channel. HEK293 TMEM16A/YFP-H148Q/I152L, iodide quench fluorescence; stronger effect = lower value. hit rate 0.3% among 340,000. Q8BHY3. B-score at 10 µM;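 active = fluorescence-ratio B-score plate-corrected deviation score at least 3 library SD below zero, with starting fluorescence score within 5 deviations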;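 also: channel opened by trigger with iodide after compound preincubation; score built on the fluorescence ratio of max minus min over baseline; more negative score means more quench and so TMEM16A activation or potentiation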
# ANO1 block = mouse TMEM16A channel inhibition, primary screen. hit rate 1.2% among 310,000. HEK293 TMEM16A/YFP iodide influx fluorescence, ionomycin. normalized B-score (activity score, 25-100; higher = stronger inhibition) at 10 µM. Q8BHY3;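 active = ratio plate-corrected score three or more library SD toward inhibition, starting fluorescence score within five deviations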;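 also: score derived from kinetic fluorescence span divided by baseline fluorescence per well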
# CRFBP-R2 agonist = agonists of human CRF-binding protein/CRF-R2 receptor complex; activation, % at 13.2 µM; hit rate 0.46% among 350,000; HEK293 CRF-R2/CRF-BP, calcium dye fluorescence (FLIPR); percent of saturating CRF peptide response; AID 588473;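 active = activation of at least 50%, plus an integration ratio under a set limit after plate pattern correction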;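 also: plate controls were neutral control wells without compound for no effect and CRF at EC100 for full effect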
# MPTP block = inhibitors of mitochondrial permeability transition pore; isolated mouse mitochondria, Ca2+ swelling absorbance, 30 min; inhibition, % at 10 µM; hit rate 1.4% among 360,000; AID 602449;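 active = inhibition of 50% or more, scaled per plate between neutral and stimulator controls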;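 also: 0% = DMSO wells given calcium and 100% = 1 mM EGTA wells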
# MPTP counter = mitochondrial membrane potential, counter-screen; shares compounds with MPTP block; isolated mitochondria, Rhodamine 123 fluorescence; inhibition, % at 10 µM; hit rate 78% among 5,000; AID 624504; in the data active = inhibition above about 22%;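 also: 0% = DMSO vehicle and 100% = positive control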
# MPTP abs DR = MPTP inhibition, dose response swelling confirmation; shares compounds with MPTP block; isolated mitochondria swelling, absorbance; IC50, µM; hit rate 58% among 780; AID 651561; in the data active = IC50 below about 20 µM
# MPTP cs DR = active in counter-screen for permeability transition pore inhibitors; hit rate 49% among 780; isolated mitochondria counterscreen, fluorescence read-out; AID 651564; IC50, µM; shares compounds with MPTP block; in the data active = IC50 below about 80 µM
# * = called active by the depositor; i = inactive; · = not tested or not shown.
SMILES,NR3A LBD binder,CRFBP-R2 block,TMEM16A act,ANO1 block,CRFBP-R2 agonist,MPTP block,MPTP counter,others
Nc1ccc2nc(SCC(=O)Nc3ccc(N4CCOCC4)c(Cl)c3)sc2c1,18*,-2,i,i,1,58*,7,MPTP abs DR=18*;MPTP cs DR=28*
COc1ccc(OCC(=O)N2CCN(c3nnc(-c4ccc(C)cc4)c4ccccc34)CC2)cc1,0,13,i,i,2,60*,15,MPTP abs DR=20*;MPTP cs DR=22*
O=c1c2ccccc2cnn1CCOc1cccc(Br)c1,0,-5,i,i,3,1,·,
NCCOc1ccccc1Cc1ccccc1,2,27,i,i,-2,69*,-6,MPTP abs DR=6.7*;MPTP cs DR=>80
O=C(CCNC(=O)N1CC(=O)Nc2ccccc21)Nc1ccc(F)c(Cl)c1,5,-2,i,i,6,-2,·,
CCCCOc1ccc(S(=O)(=O)Nc2cccnc2)cc1,-2,8,i,i,-1,72*,59*,
COc1ccc(-c2nc3c4c(ncn3n2)-c2ccccc2CC42CCCC2)cc1,-2,5,i,i,-1,78*,1,MPTP abs DR=>100;MPTP cs DR=>80
C=CC[C@H](CC(=O)OC(C)(C)C)C(=O)OC[C@@H]1CCCN1C(=O)[C@H](CC=C)CC(=O)N[C@H](CO)Cc1ccccc1,-4,10,i,·,1,0,·,
Cc1ccc2nc(N(CCCN(C)C)C(=O)c3ccc4ncsc4c3)sc2c1,0,-13,i,i,1,-2,·,
CN(C)Cc1ccccc1Sc1cccc2ccccc12,-8,-22,i,i,0,66*,6,MPTP abs DR=11*;MPTP cs DR=61*
COc1cccc(C(C)(O)c2nc(-c3cc4ccccc4o3)cs2)c1 (stereo unspecified),·,·,·,·,·,88*,96*,
CC(NC(=O)CN1CCCC1)C12CC3CC(CC(C3)C1)C2 (stereo unspecified),2,20,i,i,-1,2,·,
Cc1ccc(S(=O)(=O)N2CCCC(C(=O)NC3=NCCS3)C2)cc1 (stereo unspecified),2,7,i,i,-2,70*,8,MPTP abs DR=>100;MPTP cs DR=>80
CCN(CC(=O)Nc1c(F)cccc1F)C(=O)c1cc(S(=O)(=O)N2CCOCC2)ccc1N1CCCC1,0,2,i,i,-1,-1,·,
Cc1ccc(NC(=S)NNC(C)(C)C)cc1,-1,-7,i,i,-2,-2,·,
C=C(C)[C@@H]1CC=C(CN2CCC(N3CCC(C(=O)N4CCCC4)CC3)CC2)CC1,-2,2,i,i,0,83*,47*,
Oc1[nH]c(N=C2N=c3ccccc3=N2)c2ccccc12,9,-21,i,i,0,0,·,
O=C(Cn1cnc2c(NCc3ccccc3)ncnc21)N1CCN(c2ccccn2)CC1,0,18,·,·,-2,-1,·,
O=C(CSc1nnc(CNC(=O)c2ccccc2F)o1)c1ccc(Cl)cc1,1,12,i,i,0,69*,13,MPTP abs DR=i;MPTP cs DR=26*
Cn1c(=O)[nH]c(=O)c2c1nc(Br)n2CC(O)COc1ccc(Cl)cc1 (stereo unspecified),1,-5,i,i,13,0,·,
CC1(C)SC(=S)N(NC(=O)Nc2cccc3ccccc23)C1N(O)C(=O)Nc1ccccc1 (stereo unspecified),23*,-4,i,i,0,95*,74*,
COc1cc(Cl)c(C)cc1NC(=O)c1ccc(NS(=O)(=O)c2ccc(F)c(F)c2)cc1,32*,-6,i,i,-1,51*,60*,
COc1cccc(C=NNc2nc3ccccc3s2)c1OC,-4,-8,i,·,-1,3,·,
CC1=C(C)/C(=N\OS(=O)(=O)c2ccccc2)C=CC1=O,4,-15,i,i,57*,109*,99*,
COc1ccc(N(C)S(=O)(=O)c2cccc(C(=O)NCc3ccc(C)cc3)c2)cc1,-8,0,i,·,2,0,·,
SMILES,NR3A LBD binder,CRFBP-R2 block,TMEM16A act,ANO1 block,CRFBP-R2 agonist,MPTP block,MPTP counter,others
O=C(NNS(=O)(=O)c1ccccc1Cl)c1nn(-c2ccc(F)cc2)ccc1=O,-1,-3,i,i,1,1,·,
Cc1cc(C)c(C)c(S(=O)(=O)N2CCC(C(=O)N3CCN(c4ccc(F)cc4)CC3)CC2)c1C,6,-1,i,·,0,0,·,
COc1cccc(C(C)(O)c2nc(-c3ccc(N(C)C)cc3)cs2)c1 (stereo unspecified),·,·,·,·,·,99*,91*,
Cc1ccc(/C=C/C(=O)Nc2ccc([N+](=O)[O-])cc2)o1,3,1,i,i,1,89*,75*,
O=C(Nc1ccc(Cl)cc1)Nc1nnc(CSCc2ccccc2)s1,-6,10,i,i,-2,97*,60*,
CN(C)CCCNS(=O)(=O)c1ccc(NC2CCCCCC2)c([N+](=O)[O-])c1,-5,-6,i,i,0,85*,81*,
CC(C)n1ncc2c(C(=O)NCc3cccnc3)cc(C3CC3)nc21,-1,2,i,·,0,-2,·,
CC(C)(C)c1ccc(C(=O)NC(=S)NNC(=O)c2cccs2)cc1,-6,-240,i,100*,290*,92*,29*,
COc1ccc(NC(=O)Cn2c(C)cc(=O)c3ccccc32)cc1,0,0,i,i,0,61*,41*,
O=C(Nc1ccccc1)OCCN1CCOCC1,0,-9,i,·,0,1,·,
COC(=O)[C@]12CCCCC=C1N(Cc1ccccc1)C(=O)[C@H](CC(=O)NCc1cccs1)C2,·,·,·,·,·,0,·,
CCOc1ccc(S(=O)(=O)Nc2ccc(C(=O)NCC(c3ccccc3)N(C)C)cc2)cc1 (stereo unspecified),5,-14,i,i,5,0,·,
Cc1ccc(/C=C2\SC(=S)N(CCCC(=O)Nc3ccccc3C(=O)O)C2=O)cc1,-3,18,i,i,0,2,·,
COc1ccc(C(=O)Nc2cccc(NC(C)=O)c2)cc1OC,-1,10,i,i,0,-2,·,
CNC(=S)N/N=C/c1cc(Br)cc(Br)c1O,-3,19,i,i,3,88*,60*,
O=C(Cc1cccc2ccccc12)NC(NC(=S)Nc1ccccc1Cl)C(Cl)(Cl)Cl (stereo unspecified),19*,4,i,i,0,79*,70*,
Cc1cccc([C@@H]2[C@@H]3C(=O)N(Cc4ccccc4)C(=O)[C@@H]3[C@]3(Cc4ccccc4)C(=O)N(c4cccc(F)c4)C(=O)N23)c1,-4,-6,i,i,6,1,·,

# High-throughput results as filed in PubChem.
